Measured values from PubChem BioAssay AID1220 (Sanford-Burnham Center for Chemical Genomics, 2008).
The whole screen tested about 190,000 compounds, of which about 1,300 (0.68%) were called active. Cut-off read from the data, not from the text of the source: active = inhibition above about 50%; inactive = the rest. Only a selection was taken, and actives are over-represented in it overall.

Each compound was assayed against Mannose-6-phosphate isomerase (Homo sapiens) (UniProt P34949) (assay: MPI inhibition at elevated mannose 6-phosphate – biochemical, fluorescence intensity, high mannose 6-phosphate, primary screen (AID 1220)). Conditions: recombinant PMI enzyme, coupled fluorescence intensity; at 20 µM; active compounds read high.
Mannose-6-phosphate isomerase (Homo sapiens), sequence (P34949 whole entry, looked up): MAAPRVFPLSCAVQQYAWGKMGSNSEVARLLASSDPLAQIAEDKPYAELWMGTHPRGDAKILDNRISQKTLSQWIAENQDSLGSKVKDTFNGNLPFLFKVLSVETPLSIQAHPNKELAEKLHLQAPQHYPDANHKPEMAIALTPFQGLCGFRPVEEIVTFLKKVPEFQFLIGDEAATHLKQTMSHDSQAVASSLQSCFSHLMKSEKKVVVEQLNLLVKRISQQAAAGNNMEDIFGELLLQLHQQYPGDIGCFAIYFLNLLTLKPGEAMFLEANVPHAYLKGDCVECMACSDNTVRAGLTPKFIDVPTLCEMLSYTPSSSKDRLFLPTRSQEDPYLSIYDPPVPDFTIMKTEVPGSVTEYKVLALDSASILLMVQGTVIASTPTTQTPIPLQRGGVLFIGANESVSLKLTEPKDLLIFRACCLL
With `CCOC(=O)/C(C#N)=C/c1ccc(OC)c(OC)c1` the inhibition was 5% (inactive).
For `CN1C(=S)SC(N(O)C(=O)Nc2ccc(Cl)c(Cl)c2)C1(C)C` (stereo not drawn), the inhibition was 12.6% (inactive).
In the case of `CC(=O)OCCNc1cc(Sc2nc3ccccc3[nH]2)c2nonc2c1[N+](=O)[O-]`, the inhibition is reported as 26.1% (inactive).
In the case of `CC(/C=C1\SC(=S)N(NC(=O)c2ccc(O)cc2)C1=O)=C\c1ccccc1`, the inhibition is reported as 23.4% (inactive).
With `COc1cccc(CNC(=S)Nc2cc(C)cc(C)c2)c1` the inhibition was 4.2% (inactive).
`Cc1ccc(SCCC(=O)NCCSCc2ccccc2C)cc1` was tested, and the inhibition was 8.3% (inactive).
`CCOC(=O)C1=C(C)N(C)C(=O)NC1c1c(C)nn(-c2ccccc2)c1C` (stereo not drawn) was tested, and the inhibition was 1.3% (inactive).
In the case of `Oc1ccc(N=Cc2ccc(O)c(O)c2)cc1`, the inhibition is reported as 52.6% (active).
For `Cc1noc(C)c1COC(=O)COc1ccc(C#N)cc1`, the inhibition was -4.4% (inactive).
In the case of `COc1cccc(/C=N\NC(=O)C2C(=O)NCC2c2ccccc2)c1O` (stereo not drawn), the inhibition is reported as -17% (inactive).
In the case of `CC(C)(C)C(=O)Nc1nnc(CC(=O)NCc2ccccc2)s1`, the inhibition is reported as 13.1% (inactive).
In the case of `Cc1ccc(C2C(C#N)=C(N)N(N(C)C)C3=C2C(=O)CCC3)cc1` (stereo not drawn), the inhibition is reported as 57.8% (active).
`COc1cc(OC)c(OC)cc1CN1CCN(Cc2ccc(SC)cc2)CC1` was tested, and the inhibition was 10.2% (inactive).
`COC(=O)CS(=O)(=O)c1cc([N+](=O)[O-])ccc1NC(=O)OC` was tested, and the inhibition was 13.9% (inactive).
`CCOC(=O)COc1ccc(/C=C/[N+](=O)[O-])c(OCC(=O)OCC)c1` was tested, and the inhibition was 1.7% (inactive).
`CCOCCCNS(=O)(=O)c1ccc(NC(=O)C2CC(=O)N(c3ccc(C)cc3)C2)cc1` (stereo not drawn) was tested, and the inhibition was 6% (inactive).
In the case of `COc1ccccc1N1CCN(C2=Nc3cccc4cccc2c34)CC1`, the inhibition is reported as 27.3% (inactive).
With `CCN(CC)C1=CC2=CC(=C(C#N)C#N)CCC2CC1` (stereo not drawn) the inhibition was 50.6% (active).
With `O=C(Nc1ccccc1)C1=C[C@@H](c2ccc(Br)cc2)C[C@@H](OCCCCO)O1` the inhibition was 12.2% (inactive).
`COc1cc2c(cc1OC)CN(C1CC(=O)N(c3c(C)cccc3C)C1=O)CC2` (stereo not drawn) was tested, and the inhibition was 2.1% (inactive).
For `CN(C)c1ccc(NC(=O)N2CCOCC2)cc1`, the inhibition was 63.7% (active).
In the case of `CCN1/C(=C/c2ccc3cc(C)ccc3[n+]2CC)Sc2cc(C)ccc21`, the inhibition is reported as 15% (inactive).
`CC(C)Cc1nnc(NC(=O)CSc2nc(N)cc(=O)[nH]2)s1` was tested, and the inhibition was -6.4% (inactive).
With `CCOc1cc(NC(=S)Nc2ccccc2)c(OCC)cc1NC(=O)c1ccccc1` the inhibition was 7.3% (inactive).
With `CCc1n[nH]c(=S)n1/N=C/c1cc(Br)c(OC)cc1OC` the inhibition was -2.2% (inactive).
With `O=C(Nc1ccc2c(c1)OCCO2)c1ccc(Br)s1` the inhibition was -2.3% (inactive).
In the case of `CCOc1ccc(C(CC(=O)O)NC(=O)c2cccs2)cc1OC` (stereo not drawn), the inhibition is reported as -10.3% (inactive).
`O=C(O)CCN1C(=O)/C(=C/c2ccc(-c3nc4ccccc4s3)o2)SC1=S` was tested, and the inhibition was 54.7% (active).
In the case of `O=C(NC(=S)Nc1cccc2ncccc12)c1ccccc1`, the inhibition is reported as 30.3% (inactive).
For `COc1cc([N+](=O)[O-])ccc1NC(=O)CCCOc1cccc(C)c1C`, the inhibition was 9.2% (inactive).
With `CCOC(=O)C(Cc1ccccc1)c1ccnc2nc(N)nn12` (stereo not drawn) the inhibition was -9.3% (inactive).
With `COc1ccc2nc3ccccc3nc2c1NC(=O)c1ccccc1Cl` the inhibition was 51.5% (active).
For `CCOc1cc(CNCc2ccncc2)cc(Br)c1OCc1ccc(F)cc1`, the inhibition was 5.1% (inactive).
For `Cc1ccc(/C=N/Nc2nc(N3CCOCC3)nc(N3CCOCC3)n2)o1`, the inhibition was -10.9% (inactive).
For `CCn1cc(C(=O)O)c(=O)c2cnc(N3CCN(C(=O)Nc4cccc5ccccc45)CC3)nc21`, the inhibition was 58.3% (active).
In the case of `O=C(CCN1C(=O)c2cccnc2C1=O)NC1CCCCCC1`, the inhibition is reported as 9.7% (inactive).
In the case of `N#Cc1nc(-c2cccs2)oc1NCC1CCCO1` (stereo not drawn), the inhibition is reported as 0.2% (inactive).
In the case of `CC(/C=C/c1ccccc1)=N/NC(=O)CCC(=O)Nc1ccccc1C`, the inhibition is reported as -55.7% (inactive).
For `Cc1[nH][nH]c(=O)c1C(c1c(C)[nH][nH]c1=O)c1cn(C)c2ccccc12`, the inhibition was 54.8% (active).
With `Cc1ccc(NC(=O)C(=O)NCCN2CCN(C(=S)Nc3ccccc3)CC2)cc1` the inhibition was -0.2% (inactive).
With `CCN1CCN(CC(=O)NC2CCCC2)C(=O)C1=O` the inhibition was 5.9% (inactive).
In the case of `CCC1CCCCN1C(=O)c1sc2ncnc(N(CC)CC)c2c1C` (stereo not drawn), the inhibition is reported as -1.9% (inactive).
In the case of `CCN(CC)Cc1cc(C(C)=O)ccc1O`, the inhibition is reported as -8.6% (inactive).
In the case of `COc1ccc(C(=O)C2C(c3ccc(-c4ccccc4[N+](=O)[O-])o3)NC(=O)NC2(O)C(F)(F)F)cc1` (stereo not drawn), the inhibition is reported as 43.4% (inactive).
For `CCCC1=[N+](CC(C)=O)CCn2c(C)ccc21`, the inhibition was -7.3% (inactive).
In the case of `O=c1c(Cc2ccc(Cl)cc2Cl)c(O)ccn1CCCN1CCOCC1`, the inhibition is reported as -5.3% (inactive).
For `CC(=O)Nc1cc(OC(C)=O)c2nonc2c1OC(C)=O`, the inhibition was 78.3% (active).
With `O=C(c1cccc(F)c1F)N1CCCC1` the inhibition was -8.2% (inactive).
`O=C(N/C(=C\c1ccco1)C(=O)N1CCCC1)c1cccs1` was tested, and the inhibition was 8.5% (inactive).
For `O=C(c1cc(C(=O)c2ccco2)cc(C(=O)c2ccco2)c1)c1ccco1`, the inhibition was 6.2% (inactive).
In the case of `Cc1ccc(C2=NC(=O)/C(=C/c3cc(O)c(O)c(Br)c3)S2)cc1`, the inhibition is reported as 53.2% (active).
For `CCOc1ccc(S(=O)(=O)N2CCN(c3ccccc3F)CC2)c2cccnc12`, the inhibition was 27% (inactive).
In the case of `Cc1ccsc1C=Nc1ccc(O)cc1`, the inhibition is reported as 45.3% (inactive).
With `O=C(O)/C(=C\c1ccccc1Cl)c1ccc(S(=O)(=O)N2CCCCC2)s1` the inhibition was -23% (inactive).
`O=C(/C=C/c1c[nH]c2ccccc12)c1ccccc1` was tested, and the inhibition was 52.5% (active).
With `CC1CN(c2nc3ccccc3cc2-c2ccccc2)CC(C)O1` (stereo not drawn) the inhibition was 5.7% (inactive).
In the case of `S=C(Nc1ccc2c(c1)OCO2)Nc1ccc2c(c1)OCO2`, the inhibition is reported as 62.3% (active).
`COc1ccccc1NC(=O)CC1S/C(=N/N=C2\CCCc3ccccc32)NC1=O` (stereo not drawn) was tested, and the inhibition was 6.9% (inactive).
For `CN=C1SC(CC(=O)Nc2cc(Cl)ccc2Cl)C(=O)N1C` (stereo not drawn), the inhibition was -9.7% (inactive).
In the case of `CCOC(=O)c1cc2cc(OC)ccc2[nH]1`, the inhibition is reported as -9.7% (inactive).
With `COc1cc(CN2CCN(Cc3ccc(C)cc3)C(CCO)C2)ccc1O` (stereo not drawn) the inhibition was 14.3% (inactive).
In the case of `CCc1ccccc1N1CSC2=C(C#N)C(c3ccccc3F)CC(=O)N2C1` (stereo not drawn), the inhibition is reported as -5.1% (inactive).
`CCC(C)(C)n1nnnc1C(c1cc2cc(C)ccc2[nH]c1=O)N1CCCc2ccccc21` (stereo not drawn) was tested, and the inhibition was 21.8% (inactive).
